Here are results for 13 compounds from PubChem BioAssay (NCI).

What all share (assay): NCI-60 one-dose screen, 48 h (100 = growth as untreated, 0 = no growth, -100 = all killed)
For one test, the system named is DU-145 prostate. The conditions noted are these: 10 µM unless noted.
A further test has as its system K-562 leukemia. To be noted: 10 µM unless noted.
For another test, the system named is MALME-3M melanoma. The conditions noted are these: 10 µM unless noted.
The test system of a further test is MDA-MB-231 breast. To be noted: 10 µM unless noted.
The test system of another test is RXF 393 renal. To be noted: 10 µM unless noted.
The test system of the next test is SF-268 CNS. To be noted: 10 µM unless noted.
Another test deals with SF-295 CNS. The conditions noted are these: 10 µM unless noted.
In a further test the test system is SF-539 CNS. To be noted: 10 µM unless noted.
The subject of another test is UACC-257 melanoma. The conditions noted are these: 10 µM.
Another test concerns M14 melanoma. To be noted: 10 µM unless noted.

This is part of a sample that, as a whole, favours compounds with a hit. Of some 83,000 tested, about 20% had one in any assay.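 The test compound was applied at a single concentration to cells in 96-well plates for 48 hours, and percent growth was recorded.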 A number with no mark means an inactive call. The source made the active and inactive calls. The calls were made as follows: active = growth percent below 10; inactive = the rest.

Consider `COc1ccc2c(ccn2C(=O)N2c3ccccc3Sc3ccccc32)c1`, for which the growth in the test with DU-145 prostate was 28.2%; in the test on K-562 leukemia, 18.7%; in the test on MALME-3M melanoma it was 51.3%; in the test with MDA-MB-231 breast, 64.5%; in the test with RXF 393 renal, 12%; with SF-268 CNS it was 63%. For the same compound, the growth with SF-295 CNS was 16.5%; with SF-539 CNS, 11.6%; with UACC-257 melanoma, 70.3%; with M14 melanoma it was 21.8%.
As to `Oc1ccccc1/C=N/Nc1nc(N/N=C/c2ccccc2O)nc(N2CCOCC2)n1`, the growth with DU-145 prostate was 35.5%; with K-562 leukemia, 25.4%; with MALME-3M melanoma it was 52.6%; with MDA-MB-231 breast, 36.3%; with RXF 393 renal it was -0.648% (active); in the test on SF-268 CNS it was 72.3%. Moreover, the growth with SF-295 CNS is 19.6%; in the test with SF-539 CNS, 51.8%; with UACC-257 melanoma, 53.3%; in the test on M14 melanoma, 37.6%.
Take `Cc1ccc(NC(=O)c2cc(/C=C/C(=O)NO)cc(C(F)(F)F)c2)cc1Nc1nccc(-c2cccnc2)n1`: the growth in the test with DU-145 prostate was 14.1%; with K-562 leukemia, 5.9% (active); in the test on MALME-3M melanoma, -19.2% (active); with MDA-MB-231 breast it was -24.7% (active); in the test on RXF 393 renal, -8.53% (active); with SF-268 CNS, -3.6% (active). Also, the growth in the test on SF-295 CNS is -4.95% (active); with SF-539 CNS, -15.2% (active); in the test on UACC-257 melanoma it was -38.8% (active); in the test on M14 melanoma, -20.7% (active).
As to `Cn1nc(Nc2ccccc2)c(C(=O)NN)c1N`, the growth with DU-145 prostate was 106%; in the test on K-562 leukemia it was 108%; in the test with MALME-3M melanoma, 90.9%; with MDA-MB-231 breast it was 93%; in the test on RXF 393 renal, 109%; in the test with SF-268 CNS it was 103%. In addition, the growth is 103% with SF-295 CNS, 96% in the test on SF-539 CNS, 102% in the test on UACC-257 melanoma and 101% with M14 melanoma.
In the case of `O=C(N/N=C\c1ccc(Cl)cc1)c1ccc2nc(-c3ccc(Br)cc3)[nH]c2c1`, the growth in the test with DU-145 prostate is -1.02% (active); with K-562 leukemia, 2.78% (active); with MALME-3M melanoma it was -59% (active); with MDA-MB-231 breast it was 18.2%; with RXF 393 renal, -46.6% (active); in the test on SF-268 CNS, 11.9%. In addition, the growth in the test on SF-295 CNS is -37.8% (active); in the test with SF-539 CNS it was -5.56% (active); in the test on UACC-257 melanoma it was 3.89% (active); with M14 melanoma, -45.6% (active).
Regarding `COc1cc(/C=N/n2cnc3oc(-c4ccccc4)cc3c2=N)cc(CN2CCCC2)c1O`, the growth in the test with DU-145 prostate was 7.65% (active); in the test with K-562 leukemia it was 0.0184% (active); in the test on MALME-3M melanoma, -45% (active); in the test with MDA-MB-231 breast it was -70% (active); with RXF 393 renal it was 15.7%; with SF-268 CNS it was 88.6%. Also, the growth was 90.5% in the test with SF-295 CNS, 93.5% in the test on SF-539 CNS, 109% with UACC-257 melanoma and 14.1% in the test on M14 melanoma.
In the case of `CN1C(=O)/C(=C/C=C/c2ccco2)SC1=S`, the growth was 101% in the test on DU-145 prostate; 77.7% in the test with K-562 leukemia; 36% with MALME-3M melanoma; 86.8% in the test with MDA-MB-231 breast; -20.9% (active) in the test with RXF 393 renal; 91.2% in the test with SF-268 CNS. Also, the growth was 101% in the test with SF-295 CNS, 84.7% with SF-539 CNS, 88.1% in the test on UACC-257 melanoma and 45% in the test with M14 melanoma.
As to `Oc1ccc(CSc2nnc(-c3ccc(Br)cc3)n2-c2ccccc2)c2cccnc12`, the growth was 39.2% in the test with DU-145 prostate; 15.8% in the test on K-562 leukemia; 52% with MALME-3M melanoma; 59.2% in the test with MDA-MB-231 breast; 71.5% in the test on RXF 393 renal; 32.7% with SF-268 CNS. For the same compound, the growth with SF-295 CNS is 6.74% (active); with SF-539 CNS it was 16.8%; in the test with UACC-257 melanoma it was 25.2%; with M14 melanoma, 30.1%.
For the compound `C#C[C@]1(O)CC[C@H]2[C@@H]3CC=C4c5sc(-c6ccc(OC)cc6)nc5CC[C@]4(C)[C@H]3CC[C@@]21C`, the growth in the test on DU-145 prostate was 76.9%; in the test with K-562 leukemia, 14.5%; in the test with MALME-3M melanoma it was 51%; in the test with MDA-MB-231 breast, 72.3%; in the test on RXF 393 renal, -46.3% (active); with SF-268 CNS it was 58.9%. The growth in the test with SF-295 CNS is -36.6% (active); in the test on SF-539 CNS, 18.1%; with UACC-257 melanoma, 30.3%; in the test on M14 melanoma it was 36.4%.
As to `Nc1nc(-c2cccc([N+](=O)[O-])c2)c(N=Nc2cccc(Cl)c2)s1`, the growth with DU-145 prostate is 63.6%; with K-562 leukemia, 30.1%; in the test with MALME-3M melanoma, 93.1%; in the test with MDA-MB-231 breast it was 47.3%; with RXF 393 renal it was -11.4% (active); with SF-268 CNS, 41.4%. Also, the growth in the test with SF-295 CNS is 53%; in the test with SF-539 CNS, 55.2%; with UACC-257 melanoma it was 77.6%; in the test with M14 melanoma, 37%.
For `Oc1ccccc1-c1nnc(SCc2ccc(O)c3ncccc23)o1`, the growth is 29.6% with DU-145 prostate; 19.8% in the test on K-562 leukemia; 30.3% with MALME-3M melanoma; 60.6% in the test with MDA-MB-231 breast; 29.4% in the test on RXF 393 renal; 34.1% with SF-268 CNS. Also, the growth in the test on SF-295 CNS is 15.3%; in the test with SF-539 CNS it was 37%; in the test with UACC-257 melanoma, 25.2%; in the test with M14 melanoma it was 27.4%.
Turning to `NNC(=O)c1sc2nc(-c3cnccn3)cc(-c3cccs3)c2c1N`, the growth was 104% in the test on DU-145 prostate; 95.5% in the test on K-562 leukemia; 95.6% in the test with MALME-3M melanoma; 79% in the test with MDA-MB-231 breast; 102% with RXF 393 renal; 93.5% in the test on SF-268 CNS. Moreover, the growth is 104% in the test on SF-295 CNS, 94.9% in the test with SF-539 CNS, 115% in the test with UACC-257 melanoma and 105% in the test on M14 melanoma.
Consider `N#C/C(=C\c1ccc(N2CCCCC2)cc1)C(=O)Nc1sc2c(c1C#N)CCC2`, for which the growth in the test with DU-145 prostate was 101%; in the test with K-562 leukemia, 90.7%; in the test with MALME-3M melanoma it was 100%; in the test on MDA-MB-231 breast, 96.4%; in the test on RXF 393 renal, 83.5%; with SF-268 CNS, 90.3%. Moreover, the growth in the test on SF-295 CNS is 95.8%; with SF-539 CNS, 89.6%; in the test with UACC-257 melanoma, 91.7%; in the test with M14 melanoma, 102%.
